Legend:
Conditions in all cases: concentration: 1 μM,replicates: in singlicate; n = 1
TNNI3K = system: TNNI3K
TRKA = system: T1, TRKA
T1 construct: gene NTRK1

TRKB = system: TRKB
TRKC = system: T2, TRKC
T2 construct: gene NTRK3

TRPM6 = system: TRPM6
TSSK1B = system: TSSK1B
TSSK3 = system: TSSK3
TTK = system: TTK
TXK = system: TXK
[1] = system: TYK2(JH1domain-catalytic)
[2] = system: TYK2(JH2domain-pseudokinase)
TYRO3 = system: TYRO3
ULK1 = system: ULK1
ULK2 = system: ULK2
ULK3 = system: ULK3
VEGFR2 = system: T3, VEGFR2
T3 construct: gene KDR

VPS34 = system: T4, VPS34
T4 construct: gene PIK3C3

VRK2 = system: VRK2
WEE1 = system: WEE1
WEE2 = system: WEE2
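Further: KINOMEscan kinase panel screen.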

Row | Structure (SMILES) | %Inh (TNNI3K) [%] | %Inh (TRKA) [%] | %Inh (TRKB) [%] | %Inh (TRKC) [%] | %Inh (TRPM6) [%] | %Inh (TSSK1B) [%] | %Inh (TSSK3) [%] | %Inh (TTK) [%] | %Inh (TXK) [%] | %Inh [1] [%] | %Inh [2] [%] | %Inh (TYRO3) [%] | %Inh (ULK1) [%] | %Inh (ULK2) [%] | %Inh (ULK3) [%] | %Inh (VEGFR2) [%] | %Inh (VPS34) [%] | %Inh (VRK2) [%] | %Inh (WEE1) [%] | %Inh (WEE2) [%]
1 | COc1cccc(OC)c1C(=O)Nc1cccc(-c2nn3ccccc3c2-c2ccnc(Nc3cccc(F)c3)n2)c1 [GSK361065] | 8 | 0 | 0 | 0 | 4 | 20 | 0 | 5 | 6 | 0 | 0 | 79 | 0 | 13 | 0 | 18 | 0 | 0 | 9 | 12
2 | O=C(Nc1cccc(C(F)(F)F)c1)c1cccc(Oc2ccc3nccn3n2)c1 | 35 | 0 | 22 | 50 | 0 | 0 | 16 | 0 | 7 | 23 | 44 | 2 | 2 | 10 | 23 |  | 35 | 0 | 13 | 7
3 | NC(=O)c1ccc(-c2cc3ncnc(SCC(=O)O)c3s2)cc1 | 0 | 54 | 35 | 0 | 0 | 0 | 0 | 13 | 0 | 2 | 42 | 0 | 0 | 0 | 11 | 0 | 0 | 0 | 0 | 0
4 | Cc1nnc(-c2ccc3occ(-c4ccc(S(C)=O)cc4)c3n2)o1 (stereo not drawn) | 0 | 0 | 0 | 0 | 0 | 0 | 0 | 8 | 0 | 0 | 0 | 0 | 0 | 0 | 0 | 0 | 17 | 0 | 0 | 21
5 | Cc1ccn2nc(-c3ccc(F)cc3)c(-c3ccncc3)c2c1.Cl [GW457859] | 0 | 6 | 39 | 24 | 14 | 0 | 0 | 0 | 20 | 26 | 25 | 0 | 0 | 0 | 0 | 19 | 51 | 0 | 7 | 0
6 | O=C(NOCC1CC1)c1cc(Br)c(F)c(F)c1Nc1ccc(I)cc1Cl | 0 | 1 | 20 | 0 | 0 | 0 | 9 | 0 | 0 | 0 | 0 | 0 | 0 | 0 | 10 | 0 | 0 | 0 | 0 | 0
7 | O=C(Nc1n[nH]c2cc(-c3ccco3)ccc12)C1CC1 [SB-737447] | 0 | 57 | 19 | 32 | 0 | 0 | 0 | 18 | 0 | 21 | 0 | 0 | 11 | 0 | 20 | 6 | 16 | 0 | 0 | 2
8 | CCOC(=O)N1CCC(n2cnc(-c3ccc(F)cc3)c2-c2ccnc(N)n2)CC1 [SB-219952] | 0 | 42 | 34 | 24 | 4 | 0 | 12 | 0 | 16 | 48 | 67 | 20 | 4 | 26 | 8 | 3 | 35 | 27 | 0 | 0
9 | OCCn1cc(-c2cnc3nnn(Cc4ccc5ncccc5c4)c3n2)cn1 | 0 | 0 | 0 | 0 | 0 | 0 | 0 | 0 | 0 | 0 | 0 | 0 | 0 | 0 | 0 | 0 | 17 | 0 | 0 | 0
10 | CN(c1ccccc1CNc1nc(Nc2ccc3c(c2)CC(=O)N3)ncc1C(F)(F)F)S(C)(=O)=O | 0 | 99.2 | 94.7 | 89 | 0 | 12 | 0 | 99.5 | 0 | 88 | 0 | 0 | 71 | 69 | 40 | 28 | 0 | 0 | 0 | 0
11 | CSc1nccc(-c2c(-c3ccc(F)cc3)ncn2CCCN2CCOCC2)n1.Cl [SB-217146] | 0 | 0 | 0 | 0 | 10 | 0 | 0 | 0 | 0 | 13 | 22 | 0 | 12 | 36 | 14 | 7 | 16 | 30 | 0 | 1
12 | Cn1ccc2ncnc(Oc3ccc(NC(=O)Nc4cccc(C(F)(F)F)c4)c(Cl)c3)c21 | 87 | 53 | 84 | 84 | 0 | 0 | 0 | 25 | 0 | 0 | 0 | 0 | 0 | 0 | 1 | 98.2 | 0 | 0 | 3 | 9
13 | COc1cccc(C2=C(Nc3cccc(Cl)c3)C(=O)NC2=O)c1 [SB-341556] | 14 | 0 | 36 | 19 | 0 | 16 | 6 | 13 | 1 | 14 | 46 | 21 | 42 | 7 | 12 | 0 | 0 | 0 | 5 | 0
14 | O=C(Nc1ccccc1)c1cccc(Oc2ccc3nccn3n2)c1 | 2 | 0 | 0 | 21 | 0 | 0 | 0 | 0 | 0 | 5 | 18 | 29 | 0 | 0 | 0 |  | 6 | 0 | 0 | 0
15 | COc1cc(Nc2nccc(N3CCC(NC(=O)c4cccc(C#N)c4)C3)n2)cc(OC)c1OC (stereo not drawn) [GSK1379751] | 14 | 60 | 53 | 64 | 0 | 10 | 7 | 0 | 9 | 72 | 55 | 0 | 12 | 0 | 96.7 | 0 | 0 | 0 | 0 | 0
16 | COc1cc2ncn(-c3cc(OCC4CCCCC4)c(C(N)=O)s3)c2cc1OC [GSK204559] | 5 | 31 | 0 | 0 | 13 | 0 | 3 | 30 | 0 | 12 | 15 | 0 | 9 | 0 | 25 | 4 | 20 | 0 | 0 | 25
17 | Cc1ccc(Nc2ccnc(Nc3ccc4c(c3)CS(=O)(=O)C4)n2)cc1O.Cl [GW579362] | 70 | 100 | 91.7 | 78 | 25 | 1 | 27 | 81 | 90 | 96.9 | 99.5 | 79 | 55 | 2 | 99.5 | 93.6 | 76 | 0 | 50 | 98.3
18 | CS(=O)c1ccc(-c2coc3ccc(-c4n[nH]c(=O)o4)cc23)cc1 (stereo not drawn) | 0 | 26 | 0 | 39 | 0 | 0 | 0 | 0 | 4 | 9 | 47 | 0 | 35 | 0 | 0 | 17 | 94.3 | 0 | 2 | 16
19 | CS(=O)(=O)Nc1ccc(-c2ccnc3[nH]ccc23)cc1 [GSK993273] | 7 | 91 | 48 | 39 | 27 | 17 | 26 | 60 | 0 | 99.6 | 24 | 0 | 64 | 10 | 95.4 | 48 | 31 | 0 | 5 | 0
20 | C[C@@H]1CNc2c(sc3ccc4nc(-c5ccc(O)cc5)ccc4c23)C(=O)N1 | 1 | 7 | 0 | 0 | 0 | 0 | 4 | 9 | 7 | 74 | 23 | 0 | 38 | 63 | 24 | 11 | 9 | 17 | 17 | 0
21 | O=C(Nc1cccc(Oc2ccc3nccn3n2)c1)Nc1cccc(C(F)(F)F)c1 | 66 | 76 | 35 | 55 | 0 | 13 | 0 | 0 | 22 | 9 | 1 | 0 | 0 | 0 | 3 |  | 14 | 0 | 0 | 9

— publication PMC5540273 (PLoS ONE, 2017)
